Experimental data published in the supplement of paper PMC10849652.
The full data set covers some 7,900 targets. This sample favours those with a hit. About 0.6% of all pairs of compound and target were hits. Unmarked numbers belong to inactive results.

Compound: c1cn2cc(-c3ccc4cn[nH]c4c3)nc(Nc3ccc(N4CCOCC4)cc3)c2n1 [entospletinib]
Assay: log2 fold change, soluble protein after heating vs DMSO (PISA); higher = thermal stabilisation; K562 cells, 10 uM, 30 min; active = over 0.2 and 3.5 SD of the protein, either way, in both replicates (recomputed)
Summary of the method: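 K562 cells at 2×10^6 cells/mL were given 10 μM compound for 30 min. Aliquots then went through 3 min of heating across 48°C-58°C, were pooled, and were extracted in PBS with 0.5% NP-40 at 4°C, and the supernatant after 21,000xg for 90 min was quantified by TMTpro 16plex LC-MS/MS with channel sums equalised. Thermal stability relative to control samples, from duplicates, is given as log2 fold change.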

Sequence of UniProt Q9NP79 (Q9NP79 whole entry, looked up): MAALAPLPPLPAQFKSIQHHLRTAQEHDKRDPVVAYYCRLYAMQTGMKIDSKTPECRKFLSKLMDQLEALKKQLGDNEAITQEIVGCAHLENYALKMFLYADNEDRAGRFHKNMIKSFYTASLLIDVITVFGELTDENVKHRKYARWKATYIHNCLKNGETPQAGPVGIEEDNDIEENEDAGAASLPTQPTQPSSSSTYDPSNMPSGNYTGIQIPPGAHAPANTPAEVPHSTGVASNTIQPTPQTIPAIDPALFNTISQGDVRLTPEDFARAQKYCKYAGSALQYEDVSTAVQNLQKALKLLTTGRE
Sequence of UniProt Q9Y6I4 (Q9Y6I4 whole entry, looked up): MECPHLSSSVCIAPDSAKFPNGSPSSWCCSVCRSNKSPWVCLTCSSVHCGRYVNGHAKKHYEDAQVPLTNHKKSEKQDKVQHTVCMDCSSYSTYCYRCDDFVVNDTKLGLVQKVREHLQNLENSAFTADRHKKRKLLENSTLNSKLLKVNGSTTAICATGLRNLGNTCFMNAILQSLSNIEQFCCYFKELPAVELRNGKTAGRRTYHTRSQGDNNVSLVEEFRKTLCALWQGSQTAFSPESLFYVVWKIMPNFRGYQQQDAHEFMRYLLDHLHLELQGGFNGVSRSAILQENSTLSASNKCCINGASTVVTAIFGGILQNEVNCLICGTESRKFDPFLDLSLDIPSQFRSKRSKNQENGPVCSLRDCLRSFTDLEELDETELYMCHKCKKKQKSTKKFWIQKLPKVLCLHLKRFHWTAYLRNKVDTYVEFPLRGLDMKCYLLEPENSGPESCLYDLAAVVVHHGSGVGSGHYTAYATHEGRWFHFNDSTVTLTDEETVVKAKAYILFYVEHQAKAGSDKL
Sequence of UniProt P12956 (P12956 whole entry, looked up): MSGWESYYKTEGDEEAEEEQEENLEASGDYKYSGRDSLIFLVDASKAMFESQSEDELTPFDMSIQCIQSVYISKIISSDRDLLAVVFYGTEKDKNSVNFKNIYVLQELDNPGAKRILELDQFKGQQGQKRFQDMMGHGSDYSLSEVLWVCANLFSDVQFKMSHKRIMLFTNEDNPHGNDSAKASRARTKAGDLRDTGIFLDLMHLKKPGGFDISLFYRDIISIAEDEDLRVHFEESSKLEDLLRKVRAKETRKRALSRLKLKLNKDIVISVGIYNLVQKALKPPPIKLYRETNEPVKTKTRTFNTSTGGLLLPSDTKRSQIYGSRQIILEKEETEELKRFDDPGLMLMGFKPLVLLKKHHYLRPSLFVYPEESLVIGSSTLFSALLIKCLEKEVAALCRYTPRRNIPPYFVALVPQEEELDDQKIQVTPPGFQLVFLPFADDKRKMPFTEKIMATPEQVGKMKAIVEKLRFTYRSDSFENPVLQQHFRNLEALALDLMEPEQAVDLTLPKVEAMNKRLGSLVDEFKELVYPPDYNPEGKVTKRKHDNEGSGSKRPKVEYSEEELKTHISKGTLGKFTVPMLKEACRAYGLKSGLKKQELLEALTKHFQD
Sequence of UniProt Q15642 (Q15642 whole entry, looked up): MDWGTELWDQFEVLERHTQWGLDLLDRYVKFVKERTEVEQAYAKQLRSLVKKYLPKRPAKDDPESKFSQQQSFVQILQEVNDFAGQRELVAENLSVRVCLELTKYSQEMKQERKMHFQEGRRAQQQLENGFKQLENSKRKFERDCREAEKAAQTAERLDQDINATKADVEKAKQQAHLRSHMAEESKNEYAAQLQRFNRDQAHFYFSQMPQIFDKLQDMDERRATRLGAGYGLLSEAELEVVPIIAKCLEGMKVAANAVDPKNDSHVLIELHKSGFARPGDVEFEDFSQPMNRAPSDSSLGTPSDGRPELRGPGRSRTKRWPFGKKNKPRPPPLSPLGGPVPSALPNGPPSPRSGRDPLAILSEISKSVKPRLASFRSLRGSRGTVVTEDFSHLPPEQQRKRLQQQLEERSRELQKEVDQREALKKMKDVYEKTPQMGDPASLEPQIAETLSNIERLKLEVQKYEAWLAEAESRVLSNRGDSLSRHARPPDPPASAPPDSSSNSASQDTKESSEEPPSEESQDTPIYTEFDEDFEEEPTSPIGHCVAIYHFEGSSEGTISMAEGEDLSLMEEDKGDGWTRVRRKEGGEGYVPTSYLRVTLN
Sequence of UniProt Q9BXJ8 (Q9BXJ8 whole entry, looked up): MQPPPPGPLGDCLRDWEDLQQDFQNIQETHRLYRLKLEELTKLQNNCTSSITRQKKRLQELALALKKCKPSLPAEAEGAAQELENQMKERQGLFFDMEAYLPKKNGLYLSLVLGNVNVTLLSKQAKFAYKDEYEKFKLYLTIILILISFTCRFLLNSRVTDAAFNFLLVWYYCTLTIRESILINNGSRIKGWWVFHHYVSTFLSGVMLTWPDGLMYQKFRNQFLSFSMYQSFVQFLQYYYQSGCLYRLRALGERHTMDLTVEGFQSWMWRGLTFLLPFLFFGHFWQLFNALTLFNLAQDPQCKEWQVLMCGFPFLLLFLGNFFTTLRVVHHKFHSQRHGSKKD
Sequence of UniProt O95801 (O95801 whole entry, looked up): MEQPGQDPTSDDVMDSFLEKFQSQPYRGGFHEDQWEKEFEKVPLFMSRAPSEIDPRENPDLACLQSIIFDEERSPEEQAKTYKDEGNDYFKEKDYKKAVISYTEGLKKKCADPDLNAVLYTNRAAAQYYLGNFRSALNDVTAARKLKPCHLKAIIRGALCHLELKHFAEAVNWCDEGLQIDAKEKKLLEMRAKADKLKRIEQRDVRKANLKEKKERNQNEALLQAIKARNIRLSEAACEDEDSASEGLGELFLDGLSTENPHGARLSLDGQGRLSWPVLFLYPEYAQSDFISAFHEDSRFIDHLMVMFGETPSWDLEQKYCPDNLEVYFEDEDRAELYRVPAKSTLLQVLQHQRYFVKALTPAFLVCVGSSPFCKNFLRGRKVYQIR
Sequence of UniProt Q9C037 (Q9C037 whole entry, looked up): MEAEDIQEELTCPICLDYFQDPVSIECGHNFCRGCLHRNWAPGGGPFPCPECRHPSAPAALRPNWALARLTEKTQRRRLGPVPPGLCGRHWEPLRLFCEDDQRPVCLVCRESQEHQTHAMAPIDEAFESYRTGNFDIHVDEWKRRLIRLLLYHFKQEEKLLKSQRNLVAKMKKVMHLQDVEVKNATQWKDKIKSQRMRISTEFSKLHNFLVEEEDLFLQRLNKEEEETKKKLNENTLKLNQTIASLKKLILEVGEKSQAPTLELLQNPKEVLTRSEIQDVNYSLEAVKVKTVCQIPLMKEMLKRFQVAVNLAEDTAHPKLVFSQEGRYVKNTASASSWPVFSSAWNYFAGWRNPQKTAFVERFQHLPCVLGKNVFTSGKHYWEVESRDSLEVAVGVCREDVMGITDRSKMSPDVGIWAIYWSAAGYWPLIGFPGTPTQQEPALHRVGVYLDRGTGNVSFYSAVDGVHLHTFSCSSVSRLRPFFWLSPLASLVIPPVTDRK
Sequence of UniProt Q9Y4E8 (Q9Y4E8 whole entry, looked up): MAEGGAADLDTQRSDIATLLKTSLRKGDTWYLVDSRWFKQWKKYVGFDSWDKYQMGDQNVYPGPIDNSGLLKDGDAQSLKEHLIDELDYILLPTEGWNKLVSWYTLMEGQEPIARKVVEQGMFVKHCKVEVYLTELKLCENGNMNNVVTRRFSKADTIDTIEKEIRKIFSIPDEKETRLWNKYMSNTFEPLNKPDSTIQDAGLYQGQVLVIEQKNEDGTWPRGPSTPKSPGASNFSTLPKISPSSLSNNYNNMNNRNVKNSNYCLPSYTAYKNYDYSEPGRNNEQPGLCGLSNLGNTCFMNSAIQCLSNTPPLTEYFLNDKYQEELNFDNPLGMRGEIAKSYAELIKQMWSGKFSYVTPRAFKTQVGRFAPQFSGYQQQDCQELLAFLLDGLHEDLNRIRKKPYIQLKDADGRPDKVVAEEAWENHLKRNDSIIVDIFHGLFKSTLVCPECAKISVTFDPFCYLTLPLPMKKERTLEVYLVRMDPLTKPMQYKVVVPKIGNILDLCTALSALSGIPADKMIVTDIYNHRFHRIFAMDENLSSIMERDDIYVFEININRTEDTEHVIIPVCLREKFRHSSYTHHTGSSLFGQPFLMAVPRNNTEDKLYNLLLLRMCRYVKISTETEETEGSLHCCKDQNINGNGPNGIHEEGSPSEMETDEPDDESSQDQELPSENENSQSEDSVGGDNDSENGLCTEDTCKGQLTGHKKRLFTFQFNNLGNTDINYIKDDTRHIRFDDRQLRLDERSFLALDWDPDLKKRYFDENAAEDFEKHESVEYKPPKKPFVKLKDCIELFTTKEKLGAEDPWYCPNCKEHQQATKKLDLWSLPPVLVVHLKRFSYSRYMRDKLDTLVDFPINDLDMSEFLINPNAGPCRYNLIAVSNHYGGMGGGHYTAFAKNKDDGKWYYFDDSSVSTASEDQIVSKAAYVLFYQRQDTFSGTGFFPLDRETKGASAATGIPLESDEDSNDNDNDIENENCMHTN
Sequence of UniProt A0PJW6 (A0PJW6 whole entry, looked up): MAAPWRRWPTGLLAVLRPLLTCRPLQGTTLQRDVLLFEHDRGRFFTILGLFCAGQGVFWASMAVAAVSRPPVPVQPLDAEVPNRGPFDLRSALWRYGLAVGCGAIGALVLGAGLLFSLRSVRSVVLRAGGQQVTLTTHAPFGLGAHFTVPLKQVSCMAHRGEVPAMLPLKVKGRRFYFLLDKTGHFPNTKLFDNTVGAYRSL
Sequence of UniProt Q8WVY7 (Q8WVY7 whole entry, looked up): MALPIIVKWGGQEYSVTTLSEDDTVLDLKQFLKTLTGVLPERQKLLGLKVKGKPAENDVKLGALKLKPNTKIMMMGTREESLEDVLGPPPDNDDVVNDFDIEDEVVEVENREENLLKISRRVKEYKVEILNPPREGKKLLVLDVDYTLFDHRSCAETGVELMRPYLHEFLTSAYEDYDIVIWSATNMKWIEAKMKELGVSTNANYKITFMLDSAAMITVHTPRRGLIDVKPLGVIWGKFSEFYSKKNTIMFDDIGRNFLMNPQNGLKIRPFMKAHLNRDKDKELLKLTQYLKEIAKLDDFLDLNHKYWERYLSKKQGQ
Sequence of UniProt Q9NX01 (Q9NX01 whole entry, looked up): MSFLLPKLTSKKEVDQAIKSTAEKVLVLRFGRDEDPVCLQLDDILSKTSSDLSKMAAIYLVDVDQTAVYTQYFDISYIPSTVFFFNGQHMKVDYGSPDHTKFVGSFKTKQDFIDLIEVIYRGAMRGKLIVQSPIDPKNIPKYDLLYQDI

Target	log2 fold change
TRAPPC8 (UniProt Q9Y2L5)	0.004
WDHD1 (UniProt O75717)	-0.019
TTC4 (UniProt O95801)	-0.002
U2AF1 isoform 2 (UniProt Q01081)	-0.052
WASHC2C, A0A096LPC5	0.085
VTA1 (UniProt Q9NP79)	-0.005
TRIM4 (UniProt Q9C037)	0.089
UPF3B (UniProt Q9BZI7)	0.098
VPS16 (UniProt Q9H269)	-0.06
UCHL5 isoform 3 (UniProt Q9Y5K5)	-0.025
UBE2Q1 (UniProt Q7Z7E8)	0.007
UBE2J2 isoform 3 (UniProt Q8N2K1)	-0.028
TNNC2 (UniProt P02585)	-0.038
TMEM223 (UniProt A0PJW6)	0.047
USP9X (UniProt Q93008)	-0.01
U2AF1L5 (UniProt P0DN76)	-0.497
WRB (UniProt O00258)	0.005
TTI1 (UniProt O43156)	0.1
UBAP2L isoform 5 (UniProt Q14157)	-0.007
TXNRD1 isoform 7 (UniProt Q16881)	0.04

Target	log2 fold change
UBC (UniProt P0CG48)	0.068
XRCC6 (UniProt P12956)	0
VWA8 (UniProt A3KMH1)	-0.03
WARS1 (UniProt G3V5U1)	0.342
UBE2E3 (UniProt Q969T4)	-0.002
TPM2 (UniProt P07951)	-0.069
USP3 (UniProt Q9Y6I4)	-0.003
TMEM161B (UniProt Q8NDZ6)	0.016
TXNL4B (UniProt Q9NX01)	0.002
UBAP1 isoform 4 (UniProt Q9NZ09)	0.005
TMEM161A (UniProt Q9NX61)	-0.026
TMEM120A (UniProt Q9BXJ8)	-0.404 (active)
TRMT10C (UniProt Q7L0Y3)	-0.043
USP15 (UniProt Q9Y4E8)	0.018
TRIP10 (UniProt Q15642)	0.061
UBE2S (UniProt Q16763)	-0.029
UBLCP1 (UniProt Q8WVY7)	-0.013
VDAC1 (UniProt C9JI87)	-0.088
UGGT1 (UniProt Q9NYU2)	-0.018
VRK1 (UniProt Q99986)	-0.149
